Screening results (PubChem BioAssay)
A selection: hits, their analogues and other compounds. The true share with any hit is near 4.3%.
HSF-1 act – HSF-1 activators, primary screen, NIH3T3-HGL cells, MG132 stress, luminescence, single point | NIH3T3-HGL HSF-1 luciferase reporter, 8 h; 100% = twice DMSO control signal | activation, % at 9 µM | hit rate 1.7% among 300,000 | AID 504408, 2011;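 active means mean replicate activation of at least 50% with a set share of replicates each reaching 50%; inconclusive means only one of those two conditions met; inactive means mean below 50% and too few replicates reaching it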
esBAF inh – Bmi1 luciferase reporter increase in mESCs, primary screen, esBAF inhibitor project, mouse ES cells, Bmi1 luciferase knock-in, single point; 24 h; 100% = twice the neutral-well signal; reporter increase, % at 12.5 µM; hit rate 2% among 350,000; AID 602393, 2012; in the data active means activation above about 40%; inconclusive means no clear call, values can overlap the other calls;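 further: a rise in the Bmi1 reporter signal indicates esBAF inhibition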
Wnt bcat act – Wnt/beta-catenin pathway activators, primary screen, cell-based, plate reader, single point; activation, % at 9.35 µM; Wnt/beta-catenin reporter cell assay, activator; hit rate 1.2% among 300,000; in the data active means activation above about 30%, passing the limit was not always enough; inconclusive means no clear call, values can overlap the other calls
SMARCA2 act – SMARCA2 (BRM) function activators, primary screen, cell-based, luminescence, high throughput | MG213 cells, MMTV-luciferase reporter, dexamethasone, overnight | activation, % at 9.1 µM | hit rate 1% among 370,000; in the data active means activation above about 7.8%
MITF act – activators of MITF-driven TRPM1 promoter reporter, primary screen, cell-based, SK-MEL-5, luciferase, single point | SK-MEL-5 TRPM1-promoter luciferase, 24 h; % of positive control, neutral wells = 0 | activation, % at 12.5 µM | hit rate 0.75% among 300,000;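 active means mean activation of at least 80% with every replicate also reaching 80%; inconclusive means mean reaches 80% but some replicate falls short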
HSF1 inhib – HSF1 inhibitors in luciferase reporter cells, primary screen, cell-based, NIH3T3, luminescence; hit rate 0.77% among 300,000; NIH3T3-HGL HSE-luciferase, MG132-induced, luminescence 8 h; stronger effect = lower value; activity change, negative = inhibition, % at 7.5 µM (by protocol);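 active means more than half of replicate wells show activity change below -50%, luminescence cut by over half; inconclusive means some wells, but at most half, below -50%; inactive means no replicate well below -50%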;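 further: luciferase reports HSF-1 transcriptional activity via heat shock element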
Hits are given with their value; - = inactive; ? = inconclusive; . = no result given.

SMILES | HSF-1 act | esBAF inh | Wnt bcat act | SMARCA2 act | MITF act | HSF1 inhib
O=C(N[C@@H]1CC[C@H](CCn2cc(C3(O)CCCC3)nn2)O[C@@H]1CO)C1CCCC1 | . | - | . | . | . | .
COc1ccc(C)cc1NC(=O)CSc1nnnn1Cc1ccccc1 | - | . | 44 | - | - | -
CS/C(N)=N/C(=S)Nc1cccc(Cl)c1 | - | . | 45.1 | - | - | -
O=C(NC1CCC(O)CC1)c1ccc2c(c1)S(=O)(=O)N=C1CCCCCN12 (centres undefined) | - | 46 | - | - | - | -
CNC(=S)N(CCc1c(C)[nH]c2ccc(F)cc12)Cc1ccco1 | - | - | - | - | - | -
CCNS(=O)(=O)c1ccc2nc(NC(=O)/C=C/c3cc(OC)c(OC)c(OC)c3)sc2c1 | - | . | 50 | - | - | -
O=C(CSCc1ccccc1Cl)N1CCN(c2ccccn2)CC1 | - | 58 | . | - | - | -
Nn1c(SCC(=O)N2CCCC2)nnc1C1CCCCC1 | . | - | - | - | . | .
CCOC(=O)C(=Cc1ccc(F)cc1)C(=O)OCC | 125.9 | . | . | . | . | -
Cc1c(O)ccc2c(CC(=O)N[C@@H](Cc3ccc(O)cc3)C(=O)O)cc(=O)oc12 | - | - | - | - | . | -70
O=C(Nc1ccc(Cl)c(Cl)c1)N1CC=CCC1 | - | 100 | . | - | - | -
c1ccc2c(c1)CC/C2=N/Nc1nc2ccccc2[nH]1 | 51 | - | - | - | 82 | -
CCCOc1c(Br)cc(C2C3=C(CCCC3=O)N(CC)C3=C2C(=O)CCC3)cc1OC | - | 44 | - | - | - | -
CC1(C)Cc2c(cnn2-c2cccc(F)c2)C(NC(=O)CCN2CCCC2=O)C1 (centres undefined) | - | - | - | - | - | -
C[C@H]1CCCCO[C@@H](CN(C)C(=O)NC2CCCCC2)[C@@H](C)CN([C@@H](C)CO)C(=O)c2cc(NS(=O)(=O)c3cccs3)ccc2O1 | . | - | . | . | . | .
O=C(OCC(=O)c1ccccc1Br)c1ccncc1 | - | - | - | - | - | -
CC1(C)Cc2c(cnn2-c2ccc(F)cc2)C(NC(=O)CCN2CCCC2=O)C1 (centres undefined) | - | 44.5 | - | - | - | -
Cc1cc(NO)nc(-c2ccc(Br)cc2)n1 | - | 51 | . | - | - | -
CN(C)C(=O)c1cccc(-c2ccc([C@@H]3[C@@H](C#N)N(C(=O)C4CCCCC4)[C@@H]3CO)cc2)c1 | . | - | . | . | . | .
Cc1ccc(S(=O)(=O)N(C)C[C@H]2OCCCC[C@@H](C)Oc3ccc(NS(=O)(=O)c4cn(C)cn4)cc3C(=O)N([C@@H](C)CO)C[C@@H]2C)cc1 | . | - | . | . | . | .
COc1ccc(NC(=O)Nc2ccc3c(c2)C(=O)N([C@H](C)CO)C[C@@H](C)[C@H](CN(C)S(=O)(=O)c2cn(C)cn2)O3)cc1 | . | - | . | . | . | .
CCc1c(C)nc(N)c(C#N)c1-c1ccccc1 | - | - | - | - | - | -
CCCC(=O)Nc1ccc2c(c1)OC[C@@H](C)N(C(=O)CN(C)C)C[C@H](C)[C@H](OC)CN(C)C2=O | . | - | . | . | . | .
O=C1C(=Cc2cccs2)C(=O)c2ccccc21 | - | . | . | - | - | -
Cc1ccc(S(=O)(=O)N2C[C@H](O)COC[C@H]3O[C@H](CC(=O)NCCN4CCCCC4)CC[C@@H]32)cc1 | . | - | . | . | . | .
SMILES | HSF-1 act | esBAF inh | Wnt bcat act | SMARCA2 act | MITF act | HSF1 inhib
Fc1ccccc1Nc1nc2ccccc2o1 | - | - | - | - | 100 | -
COC(=O)/C(=C(/F)Sc1cc(C)c(O)c(C)c1)C(F)(F)F | - | - | . | . | - | -
COc1ccc(C=C(C(=O)O)c2ccc(OC)cc2)cc1 | . | 52 | - | - | - | .
CN1Cc2sc(NC(=S)NC(=O)c3ccccc3)c(C#N)c2CC1(C)C | - | . | - | - | . | -77
CCCOc1ccc(-c2c(C(=O)N/N=C/c3ccccc3OCC)nnn2-c2nonc2N)cc1 | - | - | - | - | - | -68.5
C[C@H](CO)N1C[C@H](C)[C@@H](CN(C)Cc2ccncc2)Oc2ncc(C#Cc3ccncc3)cc2C1=O | . | - | . | . | . | .
O=C(Nc1nc2ccccc2[nH]1)c1cccc(Br)c1 | - | 51 | - | - | - | -
